Experimental data reported in the supplement of paper PMC3545927.
Some of the results follow. The true hit rate is not given.

Target: furin, P09958
Experiment: furin cleavage Z-score vs untreated control; higher = more cleavage, active = 3.5 or more, inactive = 1 or less, 8 variable residues between constant flanks
Summary of the method: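 Furin cleavage was scored on 8-mer peptides joined to a cDNA oligonucleotide and bound to magnetic beads at the N-terminus. Digestion with purified furin (1:10 enzyme:substrate, 0.01 ml, 50 mM HEPES pH 7.5, CaCl2, NaCl) lasted 7.5, 15 or 30 min. Freed DNA was tagged with adapters by PCR, sequenced and counted; the cleavage Z-score is the lowess-adjusted log count versus furin-free reactions, scaled by median absolute deviation.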

Chain of furin, P09958 (P09958 whole entry): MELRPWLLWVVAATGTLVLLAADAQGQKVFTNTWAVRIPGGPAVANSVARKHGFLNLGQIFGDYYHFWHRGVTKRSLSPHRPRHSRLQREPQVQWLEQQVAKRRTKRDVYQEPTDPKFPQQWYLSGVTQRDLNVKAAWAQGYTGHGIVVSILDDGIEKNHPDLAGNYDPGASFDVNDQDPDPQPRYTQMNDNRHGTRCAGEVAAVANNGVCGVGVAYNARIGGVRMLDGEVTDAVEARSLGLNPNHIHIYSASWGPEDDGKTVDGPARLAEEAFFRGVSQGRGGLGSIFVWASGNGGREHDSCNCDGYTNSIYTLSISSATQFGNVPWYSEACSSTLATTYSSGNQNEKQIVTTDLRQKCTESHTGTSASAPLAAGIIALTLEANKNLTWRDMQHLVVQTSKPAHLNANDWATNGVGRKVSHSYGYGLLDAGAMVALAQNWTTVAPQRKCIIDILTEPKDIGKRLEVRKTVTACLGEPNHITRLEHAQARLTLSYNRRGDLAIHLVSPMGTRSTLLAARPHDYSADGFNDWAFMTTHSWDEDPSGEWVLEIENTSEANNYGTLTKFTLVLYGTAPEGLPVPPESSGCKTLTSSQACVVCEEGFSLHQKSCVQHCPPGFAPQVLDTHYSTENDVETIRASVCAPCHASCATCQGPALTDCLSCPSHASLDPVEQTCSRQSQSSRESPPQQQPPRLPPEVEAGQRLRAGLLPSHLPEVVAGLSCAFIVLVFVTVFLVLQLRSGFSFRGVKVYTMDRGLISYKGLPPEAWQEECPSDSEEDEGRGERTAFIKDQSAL

In the case of CAPLPPPKSPAGNASASA [HC1318], the “furin cleavage Z-score” value (7.5 min) is reported as -0.389 (inactive), the “furin cleavage Z-score” value (15 min) is reported as 0.488 (inactive) and the “furin cleavage Z-score” value (30 min) is reported as -0.355 (inactive).

With CAFGYGAKDVAGNASASA [HC1421] the “furin cleavage Z-score” value (7.5 min) was 0.651 (inactive), the “furin cleavage Z-score” value (15 min) was 1.8 and the “furin cleavage Z-score” value (30 min) was 1.24.

CAAYQVRNSTAGNASASA [HC256] was tested, and the “furin cleavage Z-score” value (7.5 min) was -0.996 (inactive), the “furin cleavage Z-score” value (15 min) was -1.12 (inactive) and the “furin cleavage Z-score” value (30 min) was -0.888 (inactive).

CAEDLVNLLPAGNASASA [HC1099] was tested, and the “furin cleavage Z-score” value (7.5 min) was 0.711 (inactive), the “furin cleavage Z-score” value (15 min) was 1.96 and the “furin cleavage Z-score” value (30 min) was 0.196 (inactive).

In the case of CAEAVVCCSMAGNASASA [HC2123], the “furin cleavage Z-score” value (7.5 min) is reported as -0.484 (inactive), the “furin cleavage Z-score” value (15 min) is reported as 0.759 (inactive) and the “furin cleavage Z-score” value (30 min) is reported as 0.473 (inactive).

In the case of CARHYRSNSPAGNASASA [FS-2027], the “furin cleavage Z-score” value (7.5 min) is reported as 1.06, the “furin cleavage Z-score” value (15 min) is reported as -1.02 (inactive) and the “furin cleavage Z-score” value (30 min) is reported as -0.217 (inactive).

CARHKRWHFIAGNASASA [FS-1824] was tested, and the “furin cleavage Z-score” value (7.5 min) was 2.19, the “furin cleavage Z-score” value (15 min) was 2.25 and the “furin cleavage Z-score” value (30 min) was 4.89 (active).

CARHYRWALGAGNASASA [FS-1719] was tested, and the “furin cleavage Z-score” value (7.5 min) was -0.124 (inactive), the “furin cleavage Z-score” value (15 min) was 3.28 and the “furin cleavage Z-score” value (30 min) was 3.44.

CARHKRVGTLAGNASASA [FS-2143] was tested, and the “furin cleavage Z-score” value (7.5 min) was 0.0898 (inactive), the “furin cleavage Z-score” value (15 min) was 0.0513 (inactive) and the “furin cleavage Z-score” value (30 min) was 2.38.

With CARHYRNVFHAGNASASA [FS-2557] the “furin cleavage Z-score” value (7.5 min) was 1.27, the “furin cleavage Z-score” value (15 min) was 2.18 and the “furin cleavage Z-score” value (30 min) was 5.01 (active).

CARHKRTIPMAGNASASA [FS-2023] was tested, and the “furin cleavage Z-score” value (7.5 min) was 6.33 (active), the “furin cleavage Z-score” value (15 min) was 8.53 (active) and the “furin cleavage Z-score” value (30 min) was 8.43 (active).

With CARHGRDLYRAGNASASA [FS-2675] the “furin cleavage Z-score” value (7.5 min) was 1.82, the “furin cleavage Z-score” value (15 min) was 4.66 (active) and the “furin cleavage Z-score” value (30 min) was 6.11 (active).

In the case of CARHKRIPPEAGNASASA [FS-3254], the “furin cleavage Z-score” value (7.5 min) is reported as 0.983 (inactive), the “furin cleavage Z-score” value (15 min) is reported as 0.356 (inactive) and the “furin cleavage Z-score” value (30 min) is reported as 0.464 (inactive).

CARHKRVHSGAGNASASA [FS-1895] was tested, and the “furin cleavage Z-score” value (7.5 min) was -1.2 (inactive), the “furin cleavage Z-score” value (15 min) was -0.376 (inactive) and the “furin cleavage Z-score” value (30 min) was -0.241 (inactive).

For CARHQRTENIAGNASASA [FS-2942], the “furin cleavage Z-score” value (7.5 min) was -1.07 (inactive), the “furin cleavage Z-score” value (15 min) was -2.42 (inactive) and the “furin cleavage Z-score” value (30 min) was -0.236 (inactive).

In the case of CAMEECEQHLAGNASASA [HC33], the “furin cleavage Z-score” value (7.5 min) is reported as -0.264 (inactive), the “furin cleavage Z-score” value (15 min) is reported as 1.94 and the “furin cleavage Z-score” value (30 min) is reported as 0.732 (inactive).

In the case of CAEDVTSTWVAGNASASA [HC2171], the “furin cleavage Z-score” value (7.5 min) is reported as 0.61 (inactive), the “furin cleavage Z-score” value (15 min) is reported as -0.472 (inactive) and the “furin cleavage Z-score” value (30 min) is reported as 0.123 (inactive).

In the case of CAEHEVPCHRAGNASASA [HC2455], the “furin cleavage Z-score” value (7.5 min) is reported as 0.493 (inactive), the “furin cleavage Z-score” value (15 min) is reported as 1.57 and the “furin cleavage Z-score” value (30 min) is reported as 2.02.

For CARRKKALEIAGNASASA [FS-2593], the “furin cleavage Z-score” value (7.5 min) was 0.898 (inactive), the “furin cleavage Z-score” value (15 min) was 1.66 and the “furin cleavage Z-score” value (30 min) was 1.58.

CARRARGADAAGNASASA [FS-2512] was tested, and the “furin cleavage Z-score” value (7.5 min) was 2.72, the “furin cleavage Z-score” value (15 min) was 3.57 (active) and the “furin cleavage Z-score” value (30 min) was 4.42 (active).

In the case of CARRKKSAPAAGNASASA [FS-2514], the “furin cleavage Z-score” value (7.5 min) is reported as 4.51 (active), the “furin cleavage Z-score” value (15 min) is reported as 6.24 (active) and the “furin cleavage Z-score” value (30 min) is reported as 5.54 (active).

With CAVAIKSLTEAGNASASA [HC1496] the “furin cleavage Z-score” value (7.5 min) was 0.199 (inactive), the “furin cleavage Z-score” value (15 min) was 0.138 (inactive) and the “furin cleavage Z-score” value (30 min) was 0.903 (inactive).

With CARRKKSGRGAGNASASA [FS-2777] the “furin cleavage Z-score” value (7.5 min) was 0.0968 (inactive), the “furin cleavage Z-score” value (15 min) was 0.171 (inactive) and the “furin cleavage Z-score” value (30 min) was 1.92.

In the case of CARRARVTDAAGNASASA [FS-2513], the “furin cleavage Z-score” value (7.5 min) is reported as 0.594 (inactive), the “furin cleavage Z-score” value (15 min) is reported as 0.414 (inactive) and the “furin cleavage Z-score” value (30 min) is reported as 0.64 (inactive).

CARRARSAPAAGNASASA [FS-2368] was tested, and the “furin cleavage Z-score” value (7.5 min) was 10.3 (active), the “furin cleavage Z-score” value (15 min) was 10.4 (active) and the “furin cleavage Z-score” value (30 min) was 8.53 (active).

In the case of CARRKKSLSEAGNASASA [FS-3050], the “furin cleavage Z-score” value (7.5 min) is reported as 4.99 (active), the “furin cleavage Z-score” value (15 min) is reported as 7.01 (active) and the “furin cleavage Z-score” value (30 min) is reported as 7.62 (active).

For CAVTSPLTTSAGNASASA [HC1059], the “furin cleavage Z-score” value (7.5 min) was -0.539 (inactive), the “furin cleavage Z-score” value (15 min) was -0.0107 (inactive) and the “furin cleavage Z-score” value (30 min) was -0.218 (inactive).

For CAEVVTSTEVAGNASASA [HC2232], the “furin cleavage Z-score” value (7.5 min) was -0.0344 (inactive), the “furin cleavage Z-score” value (15 min) was 0.123 (inactive) and the “furin cleavage Z-score” value (30 min) was -0.271 (inactive).

For CALPCSFTTLAGNASASA [HC498], the “furin cleavage Z-score” value (7.5 min) was 0.311 (inactive), the “furin cleavage Z-score” value (15 min) was 0.0716 (inactive) and the “furin cleavage Z-score” value (30 min) was 0.261 (inactive).

With CAETTTPCSGAGNASASA [HC1978] the “furin cleavage Z-score” value (7.5 min) was 0.473 (inactive), the “furin cleavage Z-score” value (15 min) was 0.124 (inactive) and the “furin cleavage Z-score” value (30 min) was -0.446 (inactive).

With CAGHRMAWDMAGNASASA [HC318] the “furin cleavage Z-score” value (7.5 min) was -0.464 (inactive), the “furin cleavage Z-score” value (15 min) was -0.574 (inactive) and the “furin cleavage Z-score” value (30 min) was -0.169 (inactive).

With CATGLTHIDAAGNASASA [HC942] the “furin cleavage Z-score” value (7.5 min) was -0.972 (inactive), the “furin cleavage Z-score” value (15 min) was -0.954 (inactive) and the “furin cleavage Z-score” value (30 min) was 0.105 (inactive).

For CAERPCHRPSAGNASASA [HC2333], the “furin cleavage Z-score” value (7.5 min) was 1.21, the “furin cleavage Z-score” value (15 min) was -1.94 (inactive) and the “furin cleavage Z-score” value (30 min) was 1.34.

CAWICEVLSDAGNASASA [HC1152] was tested, and the “furin cleavage Z-score” value (7.5 min) was 0.155 (inactive), the “furin cleavage Z-score” value (15 min) was 0.346 (inactive) and the “furin cleavage Z-score” value (30 min) was 0.769 (inactive).

In the case of CARRHIDLLVAGNASASA [HC290], the “furin cleavage Z-score” value (7.5 min) is reported as 1.11, the “furin cleavage Z-score” value (15 min) is reported as 0.566 (inactive) and the “furin cleavage Z-score” value (30 min) is reported as 1.2.

CAEVFTSTWVAGNASASA [HC2187] was tested, and the “furin cleavage Z-score” value (7.5 min) was 0.575 (inactive), the “furin cleavage Z-score” value (15 min) was -0.109 (inactive) and the “furin cleavage Z-score” value (30 min) was -0.829 (inactive).

CADKSRSPRSAGNASASA [FS-409] was tested, and the “furin cleavage Z-score” value (7.5 min) was 6.8 (active), the “furin cleavage Z-score” value (15 min) was 6.47 (active) and the “furin cleavage Z-score” value (30 min) was 6.46 (active).

With CAYIERSPRSAGNASASA [FS-520] the “furin cleavage Z-score” value (7.5 min) was 1.05, the “furin cleavage Z-score” value (15 min) was 2.95 and the “furin cleavage Z-score” value (30 min) was 3.61 (active).

For CAGSQLPCEPAGNASASA [HC1239], the “furin cleavage Z-score” value (7.5 min) was -0.324 (inactive), the “furin cleavage Z-score” value (15 min) was -2.36 (inactive) and the “furin cleavage Z-score” value (30 min) was 0.573 (inactive).

In the case of CANWAVRTKLAGNASASA [HC1634], the “furin cleavage Z-score” value (7.5 min) is reported as 1.9, the “furin cleavage Z-score” value (15 min) is reported as 0.613 (inactive) and the “furin cleavage Z-score” value (30 min) is reported as -0.705 (inactive).

With CAREKRRSADAGNASASA [FS-2915] the “furin cleavage Z-score” value (7.5 min) was 2.47, the “furin cleavage Z-score” value (15 min) was 1.11 and the “furin cleavage Z-score” value (30 min) was 0.11 (inactive).

For CAREKRAAEQAGNASASA [FS-1850], the “furin cleavage Z-score” value (7.5 min) was 7.93 (active), the “furin cleavage Z-score” value (15 min) was 9.37 (active) and the “furin cleavage Z-score” value (30 min) was 8.96 (active).

With CAREKRSNSQAGNASASA [FS-2008] the “furin cleavage Z-score” value (7.5 min) was 6.55 (active), the “furin cleavage Z-score” value (15 min) was 8.6 (active) and the “furin cleavage Z-score” value (30 min) was 7.52 (active).

With CARERRGREQAGNASASA [FS-1697] the “furin cleavage Z-score” value (7.5 min) was 0.641 (inactive), the “furin cleavage Z-score” value (15 min) was 1.84 and the “furin cleavage Z-score” value (30 min) was 1.15.

With CAQHLPYIEQAGNASASA [HC1017] the “furin cleavage Z-score” value (7.5 min) was -0.597 (inactive), the “furin cleavage Z-score” value (15 min) was -0.486 (inactive) and the “furin cleavage Z-score” value (30 min) was -0.755 (inactive).

CAREKRAKIKAGNASASA [FS-2207] was tested, and the “furin cleavage Z-score” value (7.5 min) was -1.38 (inactive), the “furin cleavage Z-score” value (15 min) was 0.0659 (inactive) and the “furin cleavage Z-score” value (30 min) was 0.59 (inactive).

For CARFARMIEQAGNASASA [FS-2257], the “furin cleavage Z-score” value (7.5 min) was 1.16, the “furin cleavage Z-score” value (15 min) was 3.39 and the “furin cleavage Z-score” value (30 min) was 3.53 (active).

With CAREKRSISDAGNASASA [FS-1889] the “furin cleavage Z-score” value (7.5 min) was 9.34 (active), the “furin cleavage Z-score” value (15 min) was 11.3 (active) and the “furin cleavage Z-score” value (30 min) was 8.9 (active).

For CAREARVVSDAGNASASA [FS-2908], the “furin cleavage Z-score” value (7.5 min) was -1.38 (inactive), the “furin cleavage Z-score” value (15 min) was -0.98 (inactive) and the “furin cleavage Z-score” value (30 min) was -0.486 (inactive).

In the case of CAREKKSNSPAGNASASA [FS-2006], the “furin cleavage Z-score” value (7.5 min) is reported as -0.648 (inactive), the “furin cleavage Z-score” value (15 min) is reported as -0.595 (inactive) and the “furin cleavage Z-score” value (30 min) is reported as -1.15 (inactive).

In the case of CAREKRGGETAGNASASA [FS-2134], the “furin cleavage Z-score” value (7.5 min) is reported as -0.448 (inactive), the “furin cleavage Z-score” value (15 min) is reported as 0.845 (inactive) and the “furin cleavage Z-score” value (30 min) is reported as 1.95.

CARAPRSSSQAGNASASA [FS-3147] was tested, and the “furin cleavage Z-score” value (7.5 min) was 1.17, the “furin cleavage Z-score” value (15 min) was 1.52 and the “furin cleavage Z-score” value (30 min) was 0.934 (inactive).
